Assay outcomes deposited in PubChem BioAssay by several laboratories.
CYP2C19 inhib: inhibitors of human CYP2C19. P33261. CYP2C19 Supersomes, luciferin-H EGE luminescence, 30 min. inhibition, % at 5 µM. hit rate 21% among 96,000. AID 778;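 active means CYP2C19 inhibition above a set limit at 5 µM in the primary screen, cut at about 50% in these data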
CYP2C9 inhib: blocks human cytochrome P450 2C9 | P11712 | CYP2C9 Supersomes, luciferin-H conversion, luminescence | inhibition, % at 5 µM | hit rate 20% among 96,000 | AID 777;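 active means blocking of liver enzyme CYP2C9 beyond about 50% at 5 µM, limit read from the data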
Target sequence (P11712 whole entry, looked up): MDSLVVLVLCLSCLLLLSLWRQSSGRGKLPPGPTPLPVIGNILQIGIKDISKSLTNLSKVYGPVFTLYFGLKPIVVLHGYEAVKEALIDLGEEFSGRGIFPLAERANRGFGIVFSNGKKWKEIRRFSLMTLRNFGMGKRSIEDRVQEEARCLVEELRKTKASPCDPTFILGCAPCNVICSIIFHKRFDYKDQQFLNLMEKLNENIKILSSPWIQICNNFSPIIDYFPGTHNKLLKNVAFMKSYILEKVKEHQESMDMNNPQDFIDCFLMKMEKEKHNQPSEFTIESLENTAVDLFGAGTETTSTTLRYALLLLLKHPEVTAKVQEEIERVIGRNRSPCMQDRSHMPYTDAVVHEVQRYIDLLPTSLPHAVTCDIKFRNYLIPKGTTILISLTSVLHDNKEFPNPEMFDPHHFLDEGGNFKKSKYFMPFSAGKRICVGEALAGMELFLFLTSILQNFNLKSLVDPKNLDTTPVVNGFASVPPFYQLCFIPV
CYP2C19 act: activators of human cytochrome P450 2C19; P33261; AID 1025; recombinant CYP2C19, luciferin-H EGE luminescence; active compounds read high; 0 = fully inhibited enzyme, 1 = untreated enzyme; activation factor at 5 µM; 96,000 tested, under 10 active;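 active means activation factor of at least 2 at 5 µM in the primary screen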
Pyk2 oligo antag: blocks oligomerization of human Pyk2 in cells | Q14289 | Q293 cells, Pyk2 FERM NanoBiT luminescence; active compounds read low | z-score (the deposit names both 25 µM and 10 µM) | hit rate 0.83% among 99,000;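 active means Z-score of -3 or lower, scaled per plate to the spread of control and sample wells; inactive means z-score above -3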;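 further: negative z-score means lost luminescence so less FERM oligomerization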
Cav32 inh: inhibitors of human Cav3.2 T-type calcium channel | O95180 | Cav3.2-expressing cells, Fluo-4 calcium fluorescence FDSS; active compounds read low | hit rate 4% among 100,000 | B-score at 10 µM;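 active means single-dose well whose peak fluorescence ratio is a statistical outlier from its plate by either plate-standardised score or position-corrected B-score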
CYP2C9 act: increases human cytochrome P450 2C9 activity. P11712. recombinant CYP2C9, luciferin-H conversion, luminescence; active compounds read high; factor 1 = untreated enzyme, 0 = blocked. activation factor at 5 µM. hit rate 1.4% among 96,000;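 active means activation factor of 2 or more for CYP2C9 at a 5 µM dose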
Of the large screens only hits and unclear results are named; the others gave an inactive call. A selection: hits, their analogues and other compounds. The true share with any hit is near 27%.

S=c1[nH]nc(-c2cccnc2)o1	none
CC1CCCCC1NC(=O)COn1nnc2ccc(Cl)cc21 (stereo not drawn)	CYP2C19 inhib 97.9
O=C(Nc1cccnc1)c1ccc(S(=O)(=O)N2CCCCCC2)cc1	CYP2C19 inhib 62, CYP2C9 inhib 73
CCN(CC)CCCNC(=O)C1CCN(C(=O)c2cc3sccc3n2Cc2ccc(F)cc2)CC1	none
CCCn1c(=O)c(F)cn(Cc2ccc(OC)c([N+](=O)[O-])c2)c1=O	none
Cc1cccc(NCc2cc(Cl)ccc2O)n1	none (no result: CYP2C19 inhib, CYP2C9 inhib, CYP2C19 act, CYP2C9 act)
Cc1nc2ccccc2c2nc(NC(=O)Cc3ccccc3)nn12	none
O=[N+]([O-])c1cccc(C2Nc3cccc4cccc(c34)N2)c1	none (no result: CYP2C19 inhib, CYP2C9 inhib, CYP2C19 act, Cav32 inh, CYP2C9 act)
O=C(Nc1cccc(-c2cnc3ccccc3n2)c1)c1ccccc1	none
CC1CC(C)CN(CC(C)(C)NS(=O)(=O)c2ccc(Cl)cc2)C1 (stereo not drawn)	CYP2C19 inhib 75.6, CYP2C9 inhib 56.4
COc1ccccc1C1C(C#N)=C(N)N(c2cccnc2)C2=C1C(=O)CC(C)(C)C2 (stereo not drawn)	none (no result: CYP2C19 inhib, CYP2C9 inhib, CYP2C19 act, CYP2C9 act)
CCOc1ccc2nc(NC(=O)CSC3=NCCS3)sc2c1	none
COc1ccc(S(=O)(=O)NCC2CCC(C(=O)N3CCC4(CC3)OCCO4)CC2)cc1 (stereo not drawn)	none (no result: CYP2C19 inhib, CYP2C9 inhib, CYP2C19 act, CYP2C9 act)
CCCCn1nnnc1NCc1cccc(OC)c1OC	CYP2C19 inhib 85, CYP2C9 inhib 62
CC(c1ccccc1F)n1cc(C(=O)NCCc2ccco2)nn1 (stereo not drawn)	CYP2C9 inhib 58
O=C(CSc1nnc(-c2csc3c2CCCC3)o1)Nc1ccccc1	none (no result: Pyk2 oligo antag)
CCOc1cccc(-c2nnc3n2N=C(c2cc(OC)ccc2OC)CS3)c1	none (no result: CYP2C19 inhib, CYP2C9 inhib, CYP2C19 act, CYP2C9 act)
CCOC(=O)Cc1csc(NC(=O)c2ccc(C)o2)n1	CYP2C19 inhib 73, CYP2C9 inhib 72
Cc1nn(Cc2ccc(F)cc2)c(C)c1NC(=O)c1cnn2c1NC(c1ccccc1)CC2C(F)(F)F (stereo not drawn)	CYP2C9 inhib 66.9
Cc1nc2ccc(S(=O)(=O)N(C)CC(=O)NCc3ccc4c(c3)OCO4)cc2s1	CYP2C19 inhib 57, CYP2C9 inhib 53
COc1ccc2nc(C3CCCCC3)c3c(c2c1)CCC3	none (no result: CYP2C19 inhib, CYP2C9 inhib, CYP2C19 act, Pyk2 oligo antag, CYP2C9 act)
CCCCCNC(=O)C(C#N)c1nc2ccccc2nc1N1CCCC1 (stereo not drawn)	Cav32 inh -7.1
CC1=C(C(=O)Nc2ccccc2)C2(CCCCC2)C(C#N)=C(S)N1	CYP2C19 inhib 68, CYP2C9 inhib 84
Oc1ccc(-c2[nH]ncc2-c2cccc3cccnc23)c(O)c1	CYP2C19 inhib 54, CYP2C9 inhib 53
O=C(NCc1ccc2c(c1)OCO2)c1cc2ccccc2oc1=O	none (no result: CYP2C19 inhib, CYP2C9 inhib, CYP2C19 act, CYP2C9 act)
Cc1cc2nnc(SCC(=O)OC(C)C)n2c2ccccc12	CYP2C9 act 2.6
CC(C)Cn1cc(C(=O)NC2CCN(Cc3ccccc3)CC2)c2c3ccccc3n(C)c2c1=O	CYP2C19 inhib 57 (no result: Pyk2 oligo antag, Cav32 inh)
COc1ccc(-c2nc(C#N)c(N3CCc4ccccc4C3)o2)cc1OC	CYP2C19 inhib 55
COc1ccccc1OCc1ccc(C(=O)N2N=C(C(F)F)CC2(O)C(F)F)o1 (stereo not drawn)	CYP2C9 inhib 72.7 (no result: Cav32 inh)
O=C1CCN(S(=O)(=O)c2ccccc2)CCN1CCOCc1ccc(Cl)cc1	none (no result: CYP2C19 inhib, CYP2C9 inhib, CYP2C19 act, Pyk2 oligo antag, CYP2C9 act)
CCSc1ccccc1C(=O)N1CCN(c2ccccc2F)CC1	CYP2C19 inhib 53.6, CYP2C9 inhib 57.8
O=C(Nc1ccccc1Cl)C1CCN(Cc2cnn(-c3ccccc3)c2-n2cccc2)CC1	Cav32 inh -8.32
Cc1ccccc1-c1nnc(SCC(=O)NC2CCCCC2)o1	none (no result: CYP2C19 inhib, CYP2C9 inhib, CYP2C19 act, CYP2C9 act)
O=C(Nc1nccs1)C1CCCN1S(=O)(=O)c1ccc(Cl)cc1 (stereo not drawn)	CYP2C9 inhib 69.0
Clc1ccc(CSc2nncn2-c2ccccn2)cc1	CYP2C19 inhib 68
CC1(C)Cc2noc(N)c2C(C)(C)N1OC(=O)c1cccs1	CYP2C19 inhib 98, CYP2C9 inhib 83
CCOC(=O)c1cc2sc(C)cc2n1CC(=O)NCCc1ccccc1	CYP2C19 inhib 99.9
COc1ccc(S(=O)(=O)N2CCN(c3ccc4nnc(-c5ccc(F)cc5)n4n3)CC2)cc1	CYP2C19 inhib 89.5, CYP2C9 inhib 97.1 (no result: Pyk2 oligo antag)
CCOC(=O)c1c(NC(=O)CC)sc(C(C)=O)c1C	CYP2C19 inhib 69, CYP2C9 inhib 77 (no result: Cav32 inh)
CC(=O)Nc1ccc(C(=O)CS(=O)(=O)c2ccc(C)cc2)cc1	CYP2C9 inhib 59
CC1(C)CC(=O)C2=C(C1)OC(N)=C(C#N)C2C1CC=CCC1 (stereo not drawn)	none (no result: CYP2C19 inhib, CYP2C9 inhib, CYP2C19 act, CYP2C9 act)
O=c1cc(C(F)F)oc2c1ccc1ccccc12	none
O=C(COc1ccccc1)NCc1cccs1	CYP2C19 inhib 57.9
CC(C)N(C(=O)COc1ccc(Br)cc1Cl)C(C)C	CYP2C19 inhib 94, CYP2C9 inhib 60, Cav32 inh -5.5
Cc1nn(Cc2ccc(F)cc2)c(C)c1NC(=O)c1cnn2c1NC(c1cccs1)CC2C(F)(F)F (stereo not drawn)	none
CN(C)S(=O)(=O)N1CCc2ccccc21	CYP2C9 act 2.3
Cc1nc(C(=O)N(C)C)nn1-c1cc(Cl)ccc1Cl	none
CC1(C)CC(=O)C2=C(C1)N(Cc1ccco1)C(=O)C2(NC(=O)c1ccc(Cl)cc1Cl)C(F)(F)F (stereo not drawn)	CYP2C19 inhib 83
Cc1cccc(CSc2nc3sc(C)c(C)c3c(=O)n2Cc2ccco2)c1	CYP2C9 inhib 84, Cav32 inh -4.2
COc1cc(Nc2nc3ccccc3n3nnnc23)cc(OC)c1OC	CYP2C9 inhib 68.8 (no result: Pyk2 oligo antag)
CC1(C)CC2CC(C)(CN2C(=O)COC(=O)c2ccc(Cl)cc2N)C1 (stereo not drawn)	none
CC(C(=O)OCc1nnc(-c2ccccc2)o1)N1C(=O)c2ccccc2C1=O (stereo not drawn)	CYP2C9 inhib 56
CC1Cc2ccccc2N1S(=O)(=O)c1cccc(C(=O)NCCCO)c1 (stereo not drawn)	CYP2C19 inhib 52.0
CCC(OC(=O)c1cccs1)C(=O)NCc1ccc2c(c1)OCO2 (stereo not drawn)	CYP2C19 inhib 69, CYP2C9 inhib 79
COc1ccc(C)cc1C(=O)CCC(=O)Nc1ccccc1N1CCOCC1	CYP2C19 inhib 80.6, CYP2C9 inhib 81.9
Cc1ccc(CNC(=O)CSc2c3c(nc4ccc(Cl)cc24)CCCC3)o1	CYP2C9 inhib 61
O=C1COc2ccc(C(=O)c3ccccc3C(=O)NCc3ccccc3)cc2N1	CYP2C19 inhib 75, Cav32 inh -7.2
